From PubChem BioAssay (NCATS) come the findings set out here.

Results filed as inconclusive are left out. Values without a mark were called inactive. The source made the active and inactive calls. Calls come from the whole dose curve; as a rule, active = well fitted inhibition curve with a large enough effect; inconclusive = small, poorly fitted or top-dose-only effect; inactive = flat fitted curve, though single readings scatter.

A short description of assay [1]: qHTS profiling for inhibitors of Plasmodium falciparum proliferation (AID 504749).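 For activity, negative = inhibition: 0% = DMSO vehicle and full inhibition = artemisinin control.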 Note: nearly all actives have a fitted effect of over 60% in size. The settings on record: P. falciparum in erythrocytes, SYBR Green DNA, 72 h. The procedure, abridged: (§1)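 Fluorescence of SYBR Green-bound parasite DNA, read at 485/535 nm, served as the growth measure. Infected erythrocytes were cultured with compound 72 h; artemisinin (0.29 uM) and DMSO wells defined the normalization range.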

The next assay concerns 3D7. The assay is described as above. To be noted: P. falciparum in erythrocytes, SYBR Green DNA, 72 h; series mostly up to 28.7 µM. In short, it runs like this: as §1
In a further assay the test system is 7G8. The description is as above. The settings on record: P. falciparum in erythrocytes, SYBR Green DNA, 72 h; series mostly up to 28.7 µM. The procedure, abridged:
as §1

In another assay the test system is AA1029. The assay is described as above. To be noted: P. falciparum in erythrocytes, SYBR Green DNA, 72 h; series mostly up to 28.7 µM. The procedure, abridged: as §1
The subject of another assay is AS120. Described as above. To be noted: P. falciparum in erythrocytes, SYBR Green DNA, 72 h; series mostly up to 28.7 µM. The procedure, abridged: as §1
For the next assay, the system named is ATS189. The description is as above. The settings on record: P. falciparum in erythrocytes, SYBR Green DNA, 72 h; series mostly up to 28.7 µM. The procedure, abridged: as §1
The next assay relates to C2A. The description is as above. The settings on record: P. falciparum in erythrocytes, SYBR Green DNA, 72 h; series mostly up to 28.7 µM. In short, it runs like this: as §1
A further assay relates to CP185. The assay is described as above. The settings on record: P. falciparum in erythrocytes, SYBR Green DNA, 72 h; series mostly up to 28.7 µM. In short, it runs like this: as §1
The subject of the next assay is CP192. Described as above. To be noted: P. falciparum in erythrocytes, SYBR Green DNA, 72 h; series mostly up to 28.7 µM. In short, it runs like this: as §1
Another assay has as its system ATS95. Described as above. The settings on record: P. falciparum in erythrocytes, SYBR Green DNA, 72 h; series mostly up to 28.7 µM. In short, it runs like this:
as §1

In another assay the test system is CP191. The description is as above. To be noted: P. falciparum in erythrocytes, SYBR Green DNA, 72 h; series mostly up to 28.7 µM. In short, it runs like this:
as §1

Where [2] appears, read: at 28.7 µM (top of the series), parasite line A.
The mark [3] stands for this setting: at 28.7 µM (top of the series), parasite line B.
Potency is the fitted concentration of half-maximal effect.

As to `CCN(CC)CCOC(=O)c1cccnc1`, the activity, negative = inhibition in [1] (setting [2]) was -11.6%; in [1] (setting [3]), -3.84%. Besides, the Potency result in the assay with 3D7, with 7G8, in the assay with AA1029, in the assay with AS120, with ATS189 and in the assay on C2A was “inactive” in each case. Moreover, the Potency result in the assay with CP185 and in the assay on CP192 was “inactive” in each case.

`N=C(N)n1cccn1`: the activity, negative = inhibition in assay [1] (setting [2]) was -11.6%; in [1] (setting [3]) it was 1.65%. The Potency entry in the assay on 3D7, with 7G8, in the assay on AA1029, with AS120, in the assay with ATS189 and in the assay with ATS95 was “inactive” each time. Further, the Potency entry with C2A, with CP185, with CP191 and with CP192 was “inactive” each time.

For `C/C=C/C=C/C(=O)O`, the activity, negative = inhibition in [1] (setting [2]) is -0.87%; in assay [1] (setting [3]), -21%. Further, the Potency entry in the assay on 3D7, with 7G8, in the assay on AA1029, in the assay with AS120, in the assay on ATS189 and in the assay with C2A was “inactive” throughout. The Potency result in the assay on CP185, with CP191 and in the assay with CP192 was “inactive” throughout.

For the compound `O=C(O)c1ccc(OCCn2ccnc2)cc1`, the activity, negative = inhibition in assay [1] (setting [2]) is 13.9%; in [1] (setting [3]), 6.25%. For the same compound, the Potency result in the assay on 3D7, in the assay with 7G8, in the assay on AA1029, in the assay with AS120, in the assay on ATS189 and in the assay with ATS95 was “inactive” each time. Besides, the Potency entry with C2A, with CP185, in the assay on CP191 and in the assay with CP192 was “inactive” throughout.

On to `CCOC(=O)C1=C(COCCN)NC(C)=C(C(=O)OC)C1c1ccccc1Cl` (stereo unspecified), for which the values for the activity, negative = inhibition in assay [1] (setting [2]) and in [1] (setting [3]) were -0.523% and -8.98%, respectively. Moreover, the Potency result with 3D7, in the assay with AA1029, with AS120, in the assay with ATS95, in the assay with C2A and in the assay on CP185 was “inactive” each time. In addition, the Potency result in the assay with CP191 and in the assay on CP192 was “inactive” throughout. For the same compound, the Potency in the assay with 7G8 was 11.2 µM (active).

With `CCc1ccc(S(=O)(=O)O)cc1`, the activity, negative = inhibition is -3.46% in assay [1] (setting [2]) and 4.58% in assay [1] (setting [3]). In addition, the Potency entry in the assay on 3D7, with 7G8, in the assay with AA1029, with AS120, in the assay with ATS189 and with ATS95 was “inactive” in each case. Also, the Potency entry with C2A, with CP185, in the assay on CP191 and in the assay with CP192 was “inactive” each time.

With `CNC(=O)C[C@@H](N)C(=O)N[C@@H](C(=O)N[C@@H]1C(=O)N2[C@@H]1SC(C)(C)[C@@H]2C(=O)O)c1ccc(O)cc1`, the results for the activity, negative = inhibition in assay [1] (setting [2]) and in assay [1] (setting [3]) were 11.3% and 15.8%, respectively. Besides, the Potency entry with 3D7, in the assay with 7G8, in the assay with AA1029, with AS120, in the assay on ATS189 and with ATS95 was “inactive” throughout. Also, the Potency entry in the assay with C2A, in the assay with CP185, with CP191 and in the assay on CP192 was “inactive” throughout.

On to `CC(C)(Oc1ccc(C2CCCc3ccccc32)cc1)C(=O)O` (stereo unspecified), for which the activity, negative = inhibition in assay [1] (setting [2]) was 0.13%; in [1] (setting [3]), 7.8%. Also, the Potency entry with 3D7, in the assay on 7G8, in the assay on AA1029, in the assay on AS120, in the assay on ATS189 and in the assay with ATS95 was “inactive” in each case. The Potency result in the assay on C2A, in the assay with CP185, in the assay with CP191 and in the assay with CP192 was “inactive” each time.

As to `Cc1cccc(C)c1NC(=O)NC1=CCCN1C`, the activity, negative = inhibition was 5.4% in assay [1] (setting [2]) and 1.38% in [1] (setting [3]). In addition, the Potency result with 3D7, in the assay on 7G8, in the assay with AA1029, in the assay on ATS189, with ATS95 and in the assay with C2A was “inactive” throughout. Further, the Potency result with CP185, in the assay with CP191 and in the assay with CP192 was “inactive” in each case.

Consider `N#Cc1ccc2c(c1)N(CCCN1CCC(O)CC1)c1ccccc1S2`, for which the activity, negative = inhibition in assay [1] (setting [2]) is -11.2%; in [1] (setting [3]), -26.8%. For the same compound, the Potency entry in the assay with 3D7, with C2A and with CP192 was “inactive” each time. The Potency in the assay with 7G8 was 12.6 µM (active); in the assay with AA1029 it was 11.2 µM (active).

Take `CCC(C)[C@@H](N)C(=O)O` (stereo partly specified): the results for the activity, negative = inhibition in [1] (setting [2]) and in assay [1] (setting [3]) were 11.4% and 24.4%, respectively. Moreover, the Potency entry in the assay with 3D7, in the assay on 7G8, with AA1029, in the assay with AS120, in the assay on ATS189 and in the assay with ATS95 was “inactive” throughout. The Potency result in the assay on C2A, in the assay on CP185, in the assay on CP191 and with CP192 was “inactive” each time.

Turning to `O=C(O[C@H]1CN2CCC1CC2)N1CCc2ccccc2[C@@H]1c1ccccc1`, the values for the activity, negative = inhibition in assay [1] (setting [2]) and in assay [1] (setting [3]) were -23.3% and -19.3%, respectively. The Potency result with 3D7, in the assay on AS120, with ATS189, with ATS95, with CP185 and in the assay on CP192 was “inactive” each time. Moreover, the Potency in the assay with 7G8 is 5.62 µM (active).

For the compound `CCSc1ccc2c(c1)N(CCCN1CCN(C)CC1)c1ccccc1S2`, the activity, negative = inhibition was 14.2% in assay [1] (at 12.8 µM (top of the series), parasite line A) and 7.58% in assay [1] (at 12.8 µM (top of the series), parasite line B). The Potency entry in the assay with 3D7, in the assay on AA1029, with AS120, in the assay on ATS189, in the assay with ATS95 and in the assay on C2A was “inactive” throughout. Also, the Potency result in the assay on CP185, in the assay with CP191 and with CP192 was “inactive” each time.

Consider `O=P(O)(O)OC[C@H](O)CO`, for which the results for the activity, negative = inhibition in assay [1] (setting [2]) and in assay [1] (setting [3]) were -1.1% and 9.77%, respectively. Further, the Potency entry in the assay on 3D7, in the assay with 7G8, with AA1029, with AS120, with ATS189 and in the assay with ATS95 was “inactive” in each case. Besides, the Potency entry with C2A, in the assay with CP185, in the assay with CP191 and in the assay with CP192 was “inactive” in each case.

As for `CCCCCCCCCCCCCCCCCC(=O)OCC(C)O` (stereo unspecified), the activity, negative = inhibition was 4.03% in assay [1] (setting [2]) and -12.1% in [1] (setting [3]). In addition, the Potency entry in the assay on 3D7, in the assay on 7G8, with AA1029, in the assay with AS120, in the assay with ATS189 and with ATS95 was “inactive” throughout. Further, the Potency result in the assay with C2A, in the assay with CP185, in the assay on CP191 and in the assay with CP192 was “inactive” each time.
